Screening data: PubChem BioAssay, The Scripps Research Institute Molecular Screening Center
In the library only some 2.3% were active in any assay of this set; here they are far more common.
PME-1 primary: PME-1 (human) inhibition; Q9Y570; recombinant PME-1, FP-Rh probe fluorescence polarization; inhibition, % at 5.9 µM; hit rate 0.53% among 320,000; AID 2130;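 active means inhibition above the campaign mean of all compounds plus 3 SD, cut at about 26% in these data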;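 further: competitive labeling of PME-1 active site by serine hydrolase directed probe; inhibitors block probe labeling so polarization falls and inhibition rises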
pPAFAH inh: inhibitors of human plasma PAF acetylhydrolase (pPAFAH); hit rate 1.5% among 330,000; AID 463082; recombinant pPAFAH, FP-rhodamine probe fluorescence polarization; inhibition, % at 3.39 µM; Q13093;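 active means inhibition above the mean inhibition across the screen plus 3 SD, cut at about 25% in these data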;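 further: inhibitors block binding of the rhodamine activity-based probe so polarization drops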
Target sequence (Q13093 whole entry, looked up): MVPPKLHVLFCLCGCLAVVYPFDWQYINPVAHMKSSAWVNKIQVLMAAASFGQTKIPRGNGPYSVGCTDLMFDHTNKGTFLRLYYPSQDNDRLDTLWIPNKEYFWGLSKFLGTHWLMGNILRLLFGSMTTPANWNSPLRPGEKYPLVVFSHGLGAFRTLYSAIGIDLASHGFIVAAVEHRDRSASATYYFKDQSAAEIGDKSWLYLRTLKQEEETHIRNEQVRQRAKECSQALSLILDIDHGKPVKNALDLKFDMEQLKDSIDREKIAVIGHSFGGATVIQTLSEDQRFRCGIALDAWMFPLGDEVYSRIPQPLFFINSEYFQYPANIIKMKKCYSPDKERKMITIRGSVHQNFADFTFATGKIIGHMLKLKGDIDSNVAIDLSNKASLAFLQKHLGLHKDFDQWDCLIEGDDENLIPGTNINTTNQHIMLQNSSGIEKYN
GSTO1 counter: GSTO1 inhibition, counter-screen for RBBP9 inhibitors; AID 1974; inhibition, % at 5.96 µM; P78417; hit rate 1.1% among 300,000; recombinant GSTO1, activity-based probe fluorescence polarization;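 active means inhibition above the campaign mean inhibition plus 3 SD, cut at about 35% in these data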
Target sequence (P78417 whole entry, looked up): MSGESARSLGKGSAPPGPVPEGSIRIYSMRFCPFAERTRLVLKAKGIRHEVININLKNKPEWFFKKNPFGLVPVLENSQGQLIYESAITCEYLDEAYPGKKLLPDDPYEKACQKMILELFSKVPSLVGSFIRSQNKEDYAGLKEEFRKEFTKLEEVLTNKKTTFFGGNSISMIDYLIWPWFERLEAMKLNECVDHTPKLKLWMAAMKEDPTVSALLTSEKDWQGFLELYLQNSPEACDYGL
Fam108B counter: counter-screen for RBBP9 inhibitors: inhibitors of mouse Fam108B; hit rate 0.33% among 300,000; recombinant Fam108B, FP-Rh probe fluorescence polarization; AID 1947; inhibition, % at 9.51 µM;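 active means inhibition above the screen mean inhibition plus 3 SD, computed separately per campaign, cut at about 18% in these data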;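 further: inhibitors lower polarization as less probe binds the enzyme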
PAD4 inh: inhibitors of human PAD4; Q9UM07; inhibition, % at 6.36 µM; AID 485272; hit rate 0.41% among 330,000; recombinant PAD4, RCA probe fluorescence polarization;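 active means percent inhibition above a cutoff equal to the mean of all tested compounds plus 3 SD, cut at about 15% in these data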
pPAFAH FP conf: confirmation of human plasma PAF acetylhydrolase (pPAFAH) inhibitors; hit rate 72% among 2,300; shares compounds with pPAFAH inh; recombinant pPAFAH, FP-Rh probe fluorescence polarization; inhibition, % at 3.39 µM; AID 463230;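 active means mean inhibition of the triplicate above the hit cutoff set for the earlier primary screen, cut at about 25% in these data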
PAD4 FP conf: PAD4 (human) inhibition, confirmed; shares compounds with PAD4 inh; recombinant PAD4, RCA probe fluorescence polarization; inhibition, % at 6.36 µM; hit rate 28% among 1,200;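 active means mean inhibition across replicates above the hit cutoff set by the earlier primary screen, cut at about 15% in these data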;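 further: inhibitors block active-site labeling by the probe so polarization falls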
Hits are given with their value; . = inactive; / = no result given; + = active, no number; ! = not active in a repeat.

SMILES	PME-1 primary	pPAFAH inh	GSTO1 counter	Fam108B counter	PAD4 inh	PAD4 FP conf	others
COC(=O)c1ccccc1-c1c2ccc(=N)cc-2oc2cc(N)ccc12	150.1	125.6	/	/	+	144.9	pPAFAH FP conf=132.1
Cc1cc(C(=O)N/N=C2\CC(=O)CC(C)(C)C2)c(C)n1-c1ccc(F)cc1	.	41.4	.	.	.	/	pPAFAH FP conf=63.5
O=C(CN(C(=O)c1csnn1)c1ccc(Cl)cc1)NCCc1ccccc1	.	.	.	.	.	/
Cc1nc2ccccc2c(=O)n1/N=C/c1ccc(O)cc1O	.	.	.	.	.	/
Cc1nnc(-c2cccc(Br)c2)c2cn(-c3ccc(Br)cc3)nc12	.	.	.	.	.	/
Cc1cc(C)c(S(=O)(=O)Nc2ccc(Cl)cn2)c(C)c1	.	.	.	.	21	.
CC(=O)c1ccc(NC(=S)Nc2ccc(N3CCOCC3)cc2)cc1	.	.	.	.	19.6	.
CS(=O)(=O)N(CCC#N)Cc1ccc(/C=C2\C(=O)Nc3ccccc32)o1	.	.	.	.	.	/
COCCOC(=O)c1c(C)n(C)c2ccc(OC(=O)c3c(OC)cccc3OC)cc12	.	.	.	.	29.2	22.6
O=C(Nc1cc(C2CC2)nn1-c1ccccc1)c1ccc(F)cc1	/	.	/	/	.	/
N#C/C(=C\c1cccnc1)C(=O)Nc1ccc(O)cc1F	.	.	.	.	17.9	.
Cc1ccc(S(=O)(=O)NC(=O)Nc2ccc(N(C)C)cc2)cc1	.	25.1	87.4	.	27.7	.
CC(C)N(CCNS(=O)(=O)c1ccc(Cl)cc1)C(C)C	.	.	.	.	.	/
COc1ccc(CC2(CO)COc3ccccc3C2=O)cc1 (stereo unspecified)	.	.	.	.	.	/
NC(=S)C1COc2ccccc2O1 (stereo unspecified)	.	.	.	.	.	/
CCn1c(SC(C)C(=O)O)nc2sc3c(c2c1=O)CCC3 (stereo unspecified)	.	.	.	.	15.8	.
COc1ccc(CCC(=O)NCC23CC4CC(CC(C4)C2)C3)cc1	.	.	.	.	.	/
C=CCn1c(SC2CCOC2=O)nc2sc(C)c(C)c2c1=O (stereo unspecified)	.	.	.	.	.	/
CC(=O)Nc1ccc(N/C(C)=C/C(=O)c2cccnc2)cc1	.	.	.	.	21.6	.
CC(C)(C)c1ccc(OCC(=O)N/N=C/c2ccc(N3CCOCC3)cc2)cc1	.	.	.	.	.	/
CC(=O)Nc1ccc(-c2nc3cc(Cl)ccc3o2)cc1	.	.	.	.	.	/
Cn1c(=O)c2c(ncn2CC(=O)Nc2nc(-c3ccccc3Cl)cs2)n(C)c1=O	.	.	.	.	90.0	.
O=C1CC/C=C\C[C@@H](CC(=O)N(CCO)Cc2ccccc2)C(=O)N[C@H](Cc2c[nH]c3ccccc23)CO1	/	.	/	/	.	/
COc1cccc(N2C(=O)CC(Nc3ccc(N4CCOCC4)cc3)C2=O)c1 (stereo unspecified)	.	39.2	.	.	31.1	.	pPAFAH FP conf=.
Cc1noc(C)c1S(=O)(=O)N(C)C[C@H]1Oc2c(NS(=O)(=O)c3cn(C)cn3)cccc2C(=O)N([C@H](C)CO)C[C@@H]1C	/	.	/	/	37	.
SMILES	PME-1 primary	pPAFAH inh	GSTO1 counter	Fam108B counter	PAD4 inh	PAD4 FP conf	others
Cc1ccc(CN2CC(C(=O)Nc3cc(C)ccn3)CC2=O)cc1 (stereo unspecified)	.	.	.	.	.	/
COc1ccc(-c2cc(C(=O)NCCN3CCOCC3)c3ccccc3n2)c(OC)c1	.	.	.	.	17	.
COCCCNC(=O)C[C@H]1C[C@H](C(=O)N(C(C)C)C(C)C)[C@@]2(C)c3[nH]c4cc(-c5ccco5)ccc4c3CCN2C1=O	/	.	/	/	.	/
C[C@H](CO)N1C[C@H](C)[C@@H](CN(C)C(=O)Nc2ccc3c(c2)OCO3)Oc2c(NS(=O)(=O)c3ccc(F)cc3)cccc2C1=O	/	.	/	/	.	/
COc1ccc(CN(C)CC(=O)Nc2ccccc2C(=O)NC2CC2)cc1F	/	.	/	/	.	/
CCN(C(=O)COc1cc(=O)n(C)c2ccccc12)c1cccc(Cl)c1	.	.	.	.	.	/
O=C(/C=C/c1ccccc1)C1=C(O)C(=O)N(CCO)C1c1ccccc1[N+](=O)[O-] (stereo unspecified)	.	.	.	.	24	.
O=S(=O)(NCCc1ccccc1)c1ccc(Br)cc1	.	.	.	.	.	/
O=C1C=C(Nc2ccc(F)cc2)c2ccccc2C1=O	.	.	/	/	40.2	38.5
CCCNS(=O)(=O)c1cc2c3c(c1)C(C)C(=O)N3CCC2 (stereo unspecified)	.	.	.	.	.	/
Cc1ccc(N=Nc2ccc(O)c3ncccc23)cc1	.	34.6	.	.	.	/	pPAFAH FP conf=.
OCc1ccccc1SSc1ccccc1CO	.	.	.	.	48	41
CCN1/C(=C/C=C/c2oc3ccc(-c4ccccc4)cc3[n+]2CC)Oc2ccc(-c3ccccc3)cc21	72.1	59.4	.	.	62.8	45.0	pPAFAH FP conf=.
Cc1cc(C(=O)N/N=C2\CC(=O)CC(C)(C)C2)c(C)n1-c1ccccc1	.	36.9	.	.	.	/	pPAFAH FP conf=33.9
C/C(=N\NC(=O)c1ccc(Cl)c(Cl)c1)c1ccc(Br)s1	.	.	.	.	.	/
COc1ccc(CCn2c(C)cc(C(=O)CSc3nc(N)cc(=O)[nH]3)c2C)cc1	.	35.3	.	.	30.5	.	pPAFAH FP conf=31.2
COC(=O)N/N=C/c1cc(N=Nc2ccccc2)ccc1O	.	.	.	.	.	/
CC1CCCCN1C(=S)Nc1ccc2nc3n(c(=O)c2c1)CCCCC3 (stereo unspecified)	.	.	.	.	.	/
COc1ccc(NC(=O)c2ccccc2[N+](=O)[O-])cc1	.	.	.	.	.	/
COc1ccc(CCNC(=O)COc2nsnc2N2CCOCC2)cc1OC	.	.	.	.	43.8	.
COc1ccc(NC(=S)NNC(=O)c2ccco2)c(OC)c1	.	.	.	.	.	/
Cc1cc([N+](=O)[O-])cc2c1NC(=O)C2(O)N1CCCCCC1 (stereo unspecified)	.	.	.	.	.	/
COc1cc(CNc2ccc(O)cc2)cc(Br)c1OCc1ccccc1F	41.6	39.0	85.7	.	27.6	.	pPAFAH FP conf=.
COCCn1c(=S)[nH]c2cc(OC)c(OC)cc2c1=O	.	.	.	.	42.8	.
CCC1OC2(C)OC(=N)C1(C#N)C(C#N)(C#N)C2c1ccccc1 (stereo unspecified)	.	.	.	.	15.5	.
SMILES	PME-1 primary	pPAFAH inh	GSTO1 counter	Fam108B counter	PAD4 inh	PAD4 FP conf	others
c1ccc(C[n+]2csc3ccccc32)cc1	.	.	.	.	23	34
O=C(O)CC1NC(=S)N(c2ccccc2)C1=O (stereo unspecified)	.	.	.	.	.	/
Cc1cc(NC(=O)c2ccccc2)n(-c2nc3ccccc3[nH]2)n1	.	.	.	.	.	/
NC(=O)c1sc2nc3c(c(-c4ccco4)c2c1N)CCCC3	.	.	.	.	.	/
N#CC1=C(N)Oc2n[nH]c(-c3cccs3)c2C1c1ccsc1 (stereo unspecified)	.	37.8	.	.	17.4	.	pPAFAH FP conf=.
COc1ccc(N)c2c1C(=O)c1ccccc1C2=O	.	.	.	.	33	.
